Screens deposited in PubChem by several laboratories.
This is a sample that favours compounds with a hit; in the whole collection about 1.8% have one here.
Rtt109 HAT inh = blocks Candida albicans Rtt109/Vps75 acetyltransferase activity; Q5AAJ8; purified Rtt109/Vps75, ThioGlo CoA-SH fluorescence, 4 h; inhibition, % at 34.9 µM; hit rate 0.16% among 330,000;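 active means inhibition of at least 50% in every replicate; inconclusive means best replicate reaches 50% inhibition but some replicates fall short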
NOD2 RIPK2 PPI = inhibitors of human NOD2-RIPK2 interaction; O43353; CHO BLA complementation NOD2-RIPK2, CCF4 ratio; inhibition, % at 4.98 µM; hit rate 0.38% among 360,000; AID 624267; in the data active means inhibition above about 21%;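 further: 0% = vehicle only and 100% = reference blocker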
Target sequence (O43353 whole entry, looked up): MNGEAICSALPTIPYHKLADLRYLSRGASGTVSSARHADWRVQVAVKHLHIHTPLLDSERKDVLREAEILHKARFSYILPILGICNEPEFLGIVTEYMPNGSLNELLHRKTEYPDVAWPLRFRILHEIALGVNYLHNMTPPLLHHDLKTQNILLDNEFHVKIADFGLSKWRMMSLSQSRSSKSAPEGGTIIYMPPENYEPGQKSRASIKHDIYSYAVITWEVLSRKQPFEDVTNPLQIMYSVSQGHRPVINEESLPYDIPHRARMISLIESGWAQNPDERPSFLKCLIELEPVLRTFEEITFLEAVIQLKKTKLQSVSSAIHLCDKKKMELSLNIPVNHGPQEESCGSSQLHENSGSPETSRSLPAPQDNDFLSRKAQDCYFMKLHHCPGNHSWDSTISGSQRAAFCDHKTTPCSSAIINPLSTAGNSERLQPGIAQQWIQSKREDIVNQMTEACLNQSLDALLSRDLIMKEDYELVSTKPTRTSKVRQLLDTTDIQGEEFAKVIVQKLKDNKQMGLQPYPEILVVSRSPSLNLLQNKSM
TLR9-MyD88 inh = blocks human TLR9 binding to MyD88; CHO BLA complementation TLR9-MyD88, CCF4 FRET ratio; inhibition, % at 4.98 µM; hit rate 0.21% among 340,000; AID 504734;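 active means inhibition above the mean over all tested compounds plus 3 SD, cut at about 21% in these data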;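 further: 0% = DMSO only wells and 100% = clavulanate BLA inhibitor control wells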
LANA-H2A inh = blocks KSHV LANA binding to histone H2A/H2B; Q9QR71; cell-free LANA-H2A/H2B peptide, fluorescence polarization; inhibition, % (concentration not given with the values); hit rate 0.6% among 320,000; in the data active means inhibition mostly above about 10%, no sharp cut-off; inactive means mostly below about 6.7%
m5-HT2A agonist = activates the mouse 5-HT2A serotonin receptor. CHO-K1 mHTR2A beta-arrestin complementation, luminescence; percent of 30 µM serotonin response. activation, % at 7.6 µM. hit rate 0.66% among 360,000;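 active means activation above a run cutoff, the mean activation of all tested compounds plus 3 SD, cut at about 14% in these data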;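 further: 0% = plate median of compound wells and 100% = 30 µM serotonin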
TLR4-MyD88 BLA = blocks binding of human TLR4 to MyD88. O00206+Q99836. HeLa CL3-4 TLR4/MyD88 BLA complementation, FRET ratio. inhibition, % at 8.4 µM. hit rate 0.18% among 200,000. AID 861; in the data active means inhibition above about 25%;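 further: 0% = vehicle and 100% = reference inhibitor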
Numbers without * were called inactive; u = inconclusive; x = not tested or not shown; ! = not active in a repeat.

SMILES | Rtt109 HAT inh | NOD2 RIPK2 PPI | TLR9-MyD88 inh | LANA-H2A inh | m5-HT2A agonist | TLR4-MyD88 BLA
O=c1[nH]c2ccc(Cl)cc2c(-c2ccccc2)c1N1CCOCC1 | -6.7 | -6.6 | 7.8 | -5.0 | 4.2 | -0.1
COC(=O)c1cc(NC(=O)c2ccc([N+](=O)[O-])cc2)c(=O)oc1C | 5.8 | -3.8 | 3.8 | 13.1* | 1.3 | 1.5
CC(=O)c1sc(NC(=O)c2ccc(F)c(S(=O)(=O)N3CCOCC3)c2)nc1C | -2.8 | -10.2 | -3.1 | 0.9 | 5.5 | x
COc1ncccc1-c1cc2nc(NCCCN(C)C)n(C)c(=O)c2s1 | x | -6.1 | x | x | -2.7 | x
CSc1cccc(NC(=S)N(CCCN2CCCC2)Cc2cccn2Cc2ccc(Cl)cc2)c1 | 6.2 | 3.5 | -1.1 | 12.9* | -12.6 | 6.2
O=C1OC(c2ccccc2)=N/C1=C\C=C\c1ccccc1[N+](=O)[O-] | 17.7 | -14.2 | -1.2 | 12.4* | 0.1 | -8.1
CCc1nnc(NC(=O)CN2C(=O)c3ccccc3C2=O)s1 | 54.6* | -1.8 | 0.3 | 4.5 | -2.0 | -6.8
Nc1cc(=O)[nH]c(SCC(=O)Nc2ccc(Oc3ccccc3)cc2)n1 | -162.1 | -7.1 | -0.9 | 16.3* | -3.0 | x
Cc1ccc(Nc2nc(N)nc(N)c2N=O)cc1Cl | x | 3.2 | x | x | 0.1 | x
O=C(COc1ccccc1)NC1CCCCCCC1 | 0.6 | -4.9 | 1.9 | 8.9* | -1.7 | x
COc1ccc(C2C3=C(CCCC3=O)Nc3c(-c4ccccc4)c(C)nn32)cc1 (stereo unspecified) | -7.1 | 2.2 | -23.8 | -0.1 | -2.2 | -8.5
Cc1nn(C)cc1[C@@H]1C[C@H]2CN(Cc3cccc(Cl)c3)C(=O)[C@]23CCCN13 | 52.6* | -12.1 | -1.0 | -4.2 | -1.4 | -2.0
COc1cccc(-c2nnn(CC(=O)N3CCCCC3)n2)c1 | 1.0 | 1.7 | 2.4 | 16.2 | 0.2 | x
COc1ccc(CSc2ccc(S(=O)(=O)N3CCCC3)cn2)cc1F | x | -17.1 | 3.4 | x | -5.3 | x
CNC[C@@H]1Oc2cc(Br)ccc2S(=O)(=O)N([C@H](C)CO)C[C@@H]1C | x | -9.9 | x | x | -1.5 | x
Cc1cccc(-n2c(O)c(/C=N/NC(=O)c3ccccc3Cl)c3ccccc3c2=O)n1 | 64.4* | 19.5 | 2.3 | -4.4 | 1.1 | -6.2
C#CC1(O)CCC2C3CCC4=Cc5oncc5CC4(C)C3CCC21C (stereo unspecified) | x | -7.0 | x | x | -5.8 | x
CC(C)(C)NC(=O)C(c1ccccc1F)n1c(=O)c(-c2ccccc2)nc2ccccc21 (stereo unspecified) | x | 12.0 | x | x | 0.8 | x
C[C@H](CO)N1C[C@H](C)[C@H](CN(C)C(=O)Cc2ccncc2)Oc2ncc(Br)cc2C1=O | x | 3.2 | -0.5 | x | -2.2 | x
COc1ccc(S(=O)(=O)N2CCOC2CNC(=O)C(=O)NCc2ccccc2OC)cc1 (stereo unspecified) | -2.2 | -2.4 | 8.2 | 99.9* | 0.0 | x
C=C(C)Cn1c2ccc(NC(=O)NCCc3ccccc3)cc2c(=O)n1C | x | -5.8 | x | x | 3.2 | x
O=C(Nc1ccc([N+](=O)[O-])cc1)c1ccc(S(=O)(=O)N2CCCC2)cc1 | -5.0 | 4.9 | 0.2 | -3.1 | 6.7 | x
CCN(CC)c1ccc(NC(=O)CCc2nnc3ccc(N4CCCC4)nn23)c(C)c1 | 8.1 | -5.4 | -2.0 | 28.8* | -3.1 | x
O=[N+]([O-])c1cc2c(cc1Br)-c1ccccc1C2 | x | -10.1 | 6.0 | x | -1.3 | x
COC(=O)C(C(C)C)N1CCc2c(C)nc3c(C#N)cnn3c21 (stereo unspecified) | -6.9 | 8.7 | 9.5 | 59.9* | 7.1 | 6.7
SMILES | Rtt109 HAT inh | NOD2 RIPK2 PPI | TLR9-MyD88 inh | LANA-H2A inh | m5-HT2A agonist | TLR4-MyD88 BLA
C=CCn1c(SCCC)nc(O)cc1=O | 9.7 | 8.1 | 0.8 | 15.6* | -2.6 | -5.9
CCCc1nnc(NS(=O)(=O)c2ccc(OC)cc2)s1 | 1.8 | 4.2 | -4.0 | 15.3* | -0.8 | -17.9
C=CCNc1c2c(nc3nnnn13)CCCC2 | 0.9 | -15.2 | -2.8 | x | 3.6 | -11.4
Cc1occc1C(=O)N1CCCC(Nc2ccc(F)cc2)C1 (stereo unspecified) | 0.2 | -46.1 | 7.8 | -1.2 | 4.6 | x
Cc1cc(S(=O)(=O)c2ccc([N+](=O)[O-])cn2)ccc1Br | -5.3 | -2.9 | -4.2 | -10.8 | -2.3 | x
COc1ccc(CCNC(=O)C(=O)NCC2CCCO2)cc1OC (stereo unspecified) | -2.5 | -6.9 | 11.4 | 40.6* | 4.6 | -3.9
CN(C)c1ccc(/C=C/c2ccc3c4ccccc4ccc3[n+]2-c2ccccc2)cc1 | 64.3* | -0.1 | 1.6 | x | -2.5 | 7.4
CC1CC(C)(C)CC2(C1)NC(=O)N(CC(=O)Nc1ccc3c(c1)OCO3)C2=O (stereo unspecified) | x | -9.6 | 3.0 | x | 4.6 | x
O=C(O)CCCCCCCC(=O)O | 2.6 | 2.6 | -4.3 | 30.5*! | -2.6 | 3.5
N/C(=N\N=C\c1ccc(O)c(O)c1)c1nonc1N | -6.4 | 1.5 | -3.4 | 17.8* | -0.7 | x
CC(=O)O[C@@H]1C[C@@]2(C)[C@@H](CC[C@H]2[C@@H](C)/C=C\CC(C)C)C2=C[C@@H](O)[C@@]3(O)C[C@@H](O)[C@H](O)C[C@]3(CO)[C@]21O | x | -3.2 | x | x | 1.0 | x
c1ccc(-c2ccc(CN3CCN(c4ncccn4)CC3)cc2)cc1 | -4.1 | -4.2 | 9.4 | -0.8 | 16.1* | 6.6
CN[C@H]1C[C@H]2c3[nH]c4ccc(-c5cccc(C)c5)cc4c3CCN2C[C@H]1[C@H](C)O | x | 9.2 | 14.9 | x | 0.6 | x
CCCCCCC(=O)O | 18.1 | -15.0 | 5.1 | x | 4.3 | x
Cc1cc(NC(=O)CSCC(=O)Nc2nc3ccc(F)cc3s2)no1 | -12.2 | 1.3 | -9.6 | 0.3 | 8.9 | x
Cn1c(=O)[nH]c(=O)c2c1nc(Br)n2CCCO | 21.4 | 3.7 | -9.5 | 4.4* | 6.5 | 14.9
Cn1c(SCC(=O)c2ccccc2)nc2cccnc21 | -0.9 | -0.2 | -3.9 | 97.7* | -0.7 | -4.0
Cc1cccc(-c2ccc3[nH]c4c(c3c2)CCN2C[C@H]3[C@H](C)ON(C)[C@H]3C[C@@H]42)c1 | x | 11.1 | 6.9 | x | 8.4 | x
CCOC(=O)c1ccc(N2C(=O)c3n[nH]c(C)c3C2c2ccc(OC)cc2)cc1 (stereo unspecified) | 76.6* | 8.1 | 3.0 | -3.4 | -0.4 | -13.9
Cc1cc(=O)oc2cc(OCC(=O)NC3(C#N)CCCCC3)ccc12 | x | -9.7 | 1.7 | x | 7.9 | x
COc1ccc(-c2cc(C(F)(F)F)n3nc(C(=O)N(C)Cc4ccccc4)cc3n2)cc1OC | -13.4 | -3.1 | 0.5 | 18.2* | 0.5 | -5.8
COc1ccc(NC(=O)CCN2CCN(c3ccccc3F)CC2)c(OC)c1 | -3.4 | -7.3 | 6.0 | 3.3 | 6.8 | x
CCOc1ccccc1N(C)S(=O)(=O)c1ccc2[nH]cc(C(=O)N(CCOC)CCOC)c(=O)c2c1 | -2.3 | -2.0 | 3.7 | 2.9 | -0.7 | x
C[C@H](CO)N1C[C@H](C)[C@@H](CN(C)S(C)(=O)=O)Oc2ccc(NC(=O)c3ccncc3)cc2C1=O | -4.6 | -9.6 | 5.0 | 3.2 | 8.4 | x
COc1ccc(C2C(C(=O)c3ccco3)=C(O)C(=O)N2CC2CCCO2)cc1OC (stereo unspecified) | -0.2 | -8.6 | -2.2 | 18.9* | 5.1 | x
C#CCOCCOCCOCCNc1nc(N2CCN(C(=O)[C@H](CC(N)=O)n3cc(C(N)[C@H](C)CC)nn3)CC2)nc(N2CCN(C(=O)[C@H](CC(N)=O)n3cc(C(N)[C@@H](C)CC)nn3)CC2)n1 (stereo partly specified) | 24.2 | -0.3 | -1.6 | 0.4 | -2.8 | x
